Values joined by “and” are separate entries in the source; they are usually repeats but may differ in a detail not shown here. Equal entries are not always repeated. Among all 5,500 compounds or so, about 2,000 (36%) were called active. Inconclusive results (about 18%) are left out. Rule as the data show it: active = normalized growth mostly below about 0.91 (no sharp cut-off); inconclusive = no clear call, values can overlap the other calls; inactive = mostly above about 0.92. The list shows a part of the results.
Assay: chemical genetic growth profiling, strain panel (AID 1159580);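 also: tested at 20 µM; growth read once vehicle control cultures reached saturation at 30 °C; 1 = growth at the plate median or of vehicle wells; lower values mean less growth of the strain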
Details: S. cerevisiae deletion strains, growth OD

Measured: normalized growth

CCOC(=O)C1=C(C)NC(C)=C(C(=O)OC)C1c1cccc([N+](=O)[O-])c1 (stereo unspecified)
inactive: locus YAL013W, strain DEP1, active compounds read low 1 and 0.987 | locus YAL021C, strain ccr4, active compounds read low 0.996 | locus YAL026C, strain drs2, active compounds read low 1.01 | locus YAL030W, strain snc1, active compounds read low 0.997 | locus YBL061C, strain skt5, active compounds read low 1 | locus YBR009C, strain hhf1, active compounds read low 1.01 | locus YBR021W, strain FUR4, active compounds read low 0.977 | locus YBR023C, strain chs3, active compounds read low 0.999 | locus YBR171W, strain sec66, active compounds read low 1.01 | locus YBR229C, strain ROT2, active compounds read low 1.01 | locus YBR231C, strain swc5, active compounds read low 0.999 | locus YBR279W, strain paf1, active compounds read low 1.01 | locus YCL011C, strain gbp2, active compounds read low 0.995 | locus YCL016C, strain dcc1, active compounds read low 1.01 | locus YCL029C, strain bik1, active compounds read low 1.01 | locus YCL061C, strain MRC1 (second series), active compounds read low 0.985 | locus YCL061C, strain MRC1, active compounds read low 1.01 | locus YCL069W, strain vba3, active compounds read low 1.01 | locus YCR088W, strain abp1, active compounds read low 1.01 | locus YDL005C, strain med2, active compounds read low 1.01 | locus YDL035C, strain GPR1, active compounds read low 1 | locus YDL040C, strain nat1, active compounds read low 1 | locus YDL074C, strain BRE1, active compounds read low 0.988 | locus YDL101C, strain DUN1, active compounds read low 1 | locus YDL134C, strain PPH21, active compounds read low 1 | locus YDL185W, strain tfp1, active compounds read low 0.996 | locus YDL192W, strain arf1, active compounds read low 1 | locus YDR001C, strain nth1, active compounds read low 1.01 | locus YDR069C, strain doa4, active compounds read low 1.01 | locus YDR101C, strain arx1, active compounds read low 0.997 | locus YDR137W, strain rgp1, active compounds read low 0.98 | locus YDR150W, strain NUM1, active compounds read low 1 | locus YDR159W, strain sac3, active compounds read low 1.01 | locus YDR162C, strain NBP2, active compounds read low 0.945 | locus YDR195W, strain ref2 1.03 | locus YDR297W, strain sur2, active compounds read low 1 | locus YDR318W, strain mcm21, active compounds read low 1.02 | locus YDR334W, strain swr1, active compounds read low 1.02 | locus YDR335W, strain msn5, active compounds read low 1.02 | locus YDR363W, strain ESC2, active compounds read low 1 | locus YDR388W, active compounds read low 1.01 | locus YDR392W, strain spt3, active compounds read low 0.946 | locus YDR502C, strain sam2, active compounds read low 1 | locus YEL003W, strain gim4, active compounds read low 1.01 | locus YEL037C, strain rad23, active compounds read low 1.01 | locus YEL061C, strain CIN8 (second series), active compounds read low 1.01 | locus YEL061C, strain CIN8, active compounds read low 0.994 | locus YER002W, strain NOP16, active compounds read low 0.933 | locus YER015W, strain faa2, active compounds read low 1.02 | locus YER016W, strain bim1, active compounds read low 1.01 | locus YER110C, active compounds read low 1.01 | locus YER111C, strain swi4, active compounds read low 1.02 | locus YER155C, strain BEM2 (second series), active compounds read low 1.03 | locus YER155C, strain BEM2, active compounds read low 0.997 | locus YER167W, strain BCK2, active compounds read low 1 | locus YFR010W, strain ubp6, active compounds read low 1.02 | locus YGL078C, strain dbp3, active compounds read low 1.01 | locus YGL086W, strain mad1, active compounds read low 1.02 | locus YGL167C, strain pmr1, active compounds read low 1 | locus YGL173C, strain kem1, active compounds read low 1.01 | locus YGL227W, strain vid30, active compounds read low 1.01 | locus YGL240W, strain doc1, active compounds read low 0.994 | locus YGL248W, strain PDE1, active compounds read low 0.998 | locus YGL253W, strain hxk2, active compounds read low 1 | locus YGR078C, strain PAC10, active compounds read low 0.977 | locus YGR135W, strain pre9, active compounds read low 0.977 | locus YGR229C, strain SMI1, active compounds read low 0.961 and 1 | locus YGR252W, strain gcn5, active compounds read low 1.02 | locus YHR013C, strain ard1, active compounds read low 1.03 | locus YHR027C, strain rpn1, active compounds read low 1.01 | locus YHR030C, strain SLT2, active compounds read low 1.01 | locus YHR079C, strain IRE1 (second series), active compounds read low 1 | locus YHR094C, strain hxt1, active compounds read low 0.994 | locus YHR129C, strain ARP1, active compounds read low 1.01 | locus YHR142W, strain chs7, active compounds read low 0.976 | locus YHR200W, strain rpn10, active compounds read low 1 | locus YIL066C, strain RNR3, active compounds read low 1.02 | locus YIL073C, strain SPO22, active compounds read low 1.04 | locus YIL125W, strain kgd1, active compounds read low 0.999 | locus YIR030C, strain dcg1, active compounds read low 0.999 | locus YJL092W, strain hpr5, active compounds read low 1 | locus YJL095W, strain BCK1 (second series), active compounds read low 1.01 | locus YJL095W, strain BCK1, active compounds read low 0.994 | locus YJL115W, strain asf1, active compounds read low 1.02 | locus YJL129C, strain trk1, active compounds read low 0.992 | locus YJL134W, strain LCB3, active compounds read low 1 | locus YJL154C, strain vps35, active compounds read low 1.02 | locus YJL164C, strain tpk1, active compounds read low 1.01 | locus YJL166W, strain qcr8, active compounds read low 1.01 | locus YJL168C, strain set2, active compounds read low 1.01 | locus YJL187C, strain SWE1 (second series), active compounds read low 1.01

From PubChem BioAssay AID1159580 (chemical genetic matrix, 2015)
